We go through 21 compounds from PubChem BioAssay (Tox21).

The structures appear in SMILES notation. Results filed as inconclusive are left out. Calls of active or inactive are those of the source. Calls come from the whole dose curve; as a rule, active = well fitted curve in the direction sought with a large enough effect in the repeat runs; inconclusive = weak or mixed curves; inactive = no such curve, though single readings can be large; an effect the other way counts as inactive or inconclusive.

A short description of assay [1]: qHTS RealTime-Glo MT Cell Viability Assay in HEK293 cells - 0 hour (AID 1224880). Note: top concentration of the series differs between compounds; nearly all actives have a fitted effect of over 45% in size. Summed up:
(§1)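 Cells were seeded together with NanoLuc luciferase and a prosubstrate that viable cells reduce to a luciferase substrate. After a 5 h incubation at 37 C/5% CO2, compounds were added and luminescence was measured repeatedly during 40 h of treatment.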

Assay [2] is described as follows: A CellTox Green Cytotoxicity Assay to monitor cytotoxicity in HEK293 cells - 32 hour (AID 1224881). Note: nearly all actives have a fitted effect of over 40% in size. Summed up:
(§2)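 Nonlytic real-time cytotoxicity: HEK293 + CellTox Green reagent plated, 5 h preincubation, pintool compound addition (23 nL in DMSO), 37 C for 40 h, fluorescence measured at successive time points.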

Assay [3] is described as follows: A CellTox Green Cytotoxicity Assay to monitor cytotoxicity in HEK293 cells - 8 hour (AID 1224884). Note: nearly all actives have a fitted effect of over 35% in size. Summed up: as §2
Assay [4] can be described thus: qHTS RealTime-Glo MT Cell Viability Assay in HepG2 cells - 16 hour (AID 1224885). Note: nearly all actives have a fitted effect of over 50% in size. Summed up: (§3)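 Real-time, nonlytic viability: 600 HepG2 cells/well mixed with NanoLuc enzyme plus prosubstrate; 5 h settle, compound (DMSO) added by pintool; luminescence monitored over 40 h at 37 C.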
Background: qHTS replaces the single test concentration by a dilution series.

Assay [5] can be described thus: qHTS RealTime-Glo MT Cell Viability Assay in HEK293 cells - 24 hour (AID 1224886). Note: nearly all actives have a fitted effect of over 50% in size. Note: potency is the fitted concentration of half-maximal effect. The procedure, abridged:
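Cells + reagent dispensed (600 cells/well, HEK293) → 5 h at 37 C/5% CO2 → 23 nL compound in DMSO pinned → 40 h at 37 C → luminescence read at 0, 8, 16, 24, 32, 40 h.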

Assay [6] can be described thus: qHTS RealTime-Glo MT Cell Viability Assay in HEK293 cells - 8 hour (AID 1224887). Note: top concentration of the series differs between compounds; nearly all actives have a fitted effect of over 50% in size. Summed up:
as §1

Assay [7] in a line: A CellTox Green Cytotoxicity Assay to monitor cytotoxicity in HEK293 cells - 16 hour (AID 1224888). Note: nearly all actives have a fitted effect of over 35% in size. The procedure, abridged:
as §2

A short description of assay [8]: qHTS RealTime-Glo MT Cell Viability Assay in HepG2 cells - 0 hour (AID 1224889). Note: nearly all actives have a fitted effect of over 50% in size. The procedure, abridged:
as §3

Assay [9] can be described thus: A CellTox Green Cytotoxicity Assay to monitor cytotoxicity in HepG2 cells - 0 hour (AID 1224882). Note: nearly all actives have a fitted effect of over 35% in size. The procedure, abridged: (§4)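 Read-out is fluorescence of a cyanine dye excluded from live cells that stains DNA of dead HepG2 cells, with signal proportional to cytotoxicity. Plates were read at 0, 8, 16, 24, 32 and 40 h after compound addition.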
Assay [10] is described as follows: A CellTox Green Cytotoxicity Assay to monitor cytotoxicity in HepG2 cells - 32 hour (AID 1224883). Note: nearly all actives have a fitted effect of over 50% in size. Note: potency is the fitted concentration of half-maximal effect. The procedure, abridged:
as §4

With `Sc1ccccc1Cl`, the Potency entry in assay [1], in assay [2], in assay [3], in assay [4], in assay [5] and in [6] was “inactive” in each case. In addition, the Potency result in [7] and in assay [8] was “inactive” throughout.
On to `CCCCCCCCOC(=O)c1ccc(C(=O)OCCCCCCCC)c(C(=O)OCCCCCCCC)c1`, for which the Potency result in assay [1], in assay [9], in assay [10], in assay [4], in assay [5] and in assay [6] was “inactive” each time. Further, the Potency entry in assay [7] and in assay [8] was “inactive” throughout.
Consider `CCCN(CC1CC1)c1c([N+](=O)[O-])cc(C(F)(F)F)cc1[N+](=O)[O-]`, for which the Potency entry in [1], in assay [2], in [9], in [4], in assay [5] and in assay [7] was “inactive” in each case. For the same compound, the Potency entry in assay [8] was “inactive”.
On to `c1ccc(C2CC2)c(OCC2=NCCN2)c1`, for which the Potency entry in assay [1], in assay [9], in assay [10], in [4], in assay [5] and in [6] was “inactive” throughout. The Potency entry in [7] and in [8] was “inactive” throughout.
For the compound `O=[N+]([O-])c1ccccc1CCl`, the Potency result in assay [1], in assay [9], in [10], in [3], in assay [4] and in assay [5] was “inactive” in each case. In addition, the Potency result in assay [6], in [7] and in assay [8] was “inactive” throughout.
For the compound `C=CC(C)=O`, the Potency entry in [1], in assay [9], in assay [10], in assay [3], in assay [4] and in [5] was “inactive” in each case. Besides, the Potency result in assay [6], in assay [7] and in [8] was “inactive” each time.
On to `C#CCOC(C(=O)OCCN(C)C)(c1ccccc1)c1ccccc1`, for which the Potency entry in [1], in assay [9], in [10], in assay [3], in assay [4] and in [5] was “inactive” in each case. Also, the Potency result in [6], in assay [7] and in assay [8] was “inactive” throughout.
Take `Cl/C=C\C[N+]12CN3CN(CN(C3)C1)C2`: the Potency result in assay [1], in assay [9], in assay [10], in [3], in assay [4] and in assay [6] was “inactive” throughout. The Potency result in [7] and in [8] was “inactive” each time.
For the compound `Nc1ccc(N=Nc2ccc(-c3ccc(N=Nc4c(S(=O)(=O)O)cc5cc(S(=O)(=O)O)c(N=Nc6ccccc6)c(O)c5c4N)cc3)cc2)c(N)c1`, the Potency result in assay [1], in assay [9], in [10], in assay [4], in assay [5] and in assay [6] was “inactive” in each case. For the same compound, the Potency entry in assay [7] is “inactive”.
`O=[Se]=O`: the Potency result in assay [1], in assay [9], in assay [3], in assay [4], in assay [6] and in assay [7] was “inactive” in each case. For the same compound, in assay [8], the Potency entry was “inactive”. In addition, the Potency in assay [10] was 24.4 µM (active); in assay [5], 17.3 µM (active).
With `Cc1ccc2ccccc2c1`, the Potency entry in assay [1], in [9], in assay [10], in assay [3], in assay [4] and in assay [5] was “inactive” each time. In addition, the Potency entry in assay [6], in assay [7] and in assay [8] was “inactive” throughout.
On to `CCCC(Cn1cncn1)c1ccc(Cl)cc1Cl` (stereo not drawn), for which the Potency entry in assay [1], in assay [9], in assay [3], in [7] and in assay [8] was “inactive” each time. The Potency is 49 µM (active) in [10] and 21.9 µM (active) in assay [5].
As to `OC(c1ccc(Cl)cc1)(c1ccc(Cl)cc1)c1cccnc1`, the Potency result in [1], in assay [9], in assay [10], in [3], in assay [7] and in assay [8] was “inactive” each time. For the same compound, the Potency in assay [5] was 38.9 µM (active).
In the case of `COc1cc(Cl)c(OC)cc1Cl`, the Potency entry in assay [1], in [9], in assay [10], in assay [4], in assay [5] and in [6] was “inactive” throughout. In addition, the Potency entry in assay [7] and in assay [8] was “inactive” each time.
On to `C=CC[C@]1(O)CC[C@H]2[C@@H]3CCC4=CC(=O)CCC4=C3C=C[C@@]21C`, for which the Potency entry in [1], in assay [9], in [10], in [3] and in assay [7] was “inactive” throughout. For the same compound, the Potency in assay [5] is 19 µM (active).
For `O=NN1CCCCCC1`, the Potency entry in assay [1], in assay [9], in assay [10], in [3], in [4] and in assay [5] was “inactive” in each case. For the same compound, the Potency result in assay [6], in assay [7] and in [8] was “inactive” each time.
For the compound `N#C/C(N)=C(/N)C#N`, the Potency result in assay [1], in assay [9], in [10], in [3], in assay [4] and in [5] was “inactive” each time. Also, the Potency result in [6], in [7] and in assay [8] was “inactive” throughout.
On to `[O-][Cl+]O`, for which the Potency entry in assay [1], in assay [9], in [10], in assay [3], in assay [4] and in [5] was “inactive” each time. For the same compound, the Potency entry in assay [6], in assay [7] and in assay [8] was “inactive” each time.
In the case of `Oc1ccc(Cl)c(Cl)c1Cl`, the Potency result in [1], in assay [2], in assay [9], in assay [4], in [6] and in [7] was “inactive” throughout. The Potency result in [8] is “inactive”.
Regarding `C=COC(C)=O`, the Potency result in assay [1], in [9], in [10], in assay [3], in assay [4] and in assay [5] was “inactive” throughout. The Potency result in [6] and in assay [8] was “inactive” in each case.
Regarding `O=C(O)C(F)(F)C(F)(F)C(F)(F)C(F)(F)C(F)(F)C(F)(F)C(F)(F)C(F)(F)C(F)(F)C(F)(F)F`, the Potency entry in [1], in assay [2], in assay [3], in assay [4], in [5] and in assay [6] was “inactive” each time. Moreover, the Potency result in assay [7] was “inactive”.
